ChEMBL document CHEMBL4513146, “CO-ADD screening of Karazin Kharkiv National University (Ukraine) compounds”
Entries with a potency or affinity are not part of this list.

Legend:
[1] = test system: Klebsiella pneumoniae; conditions: Concentration 32 ug.mL-1;; ASSAY_TEST Inhibition of Bacterial Growth; detection method Absorption (OD600); MEDIA CAMHB; plate type 384well; NBS; CORNING #3640; time 18 hr
[2] = test system: Candida albicans; conditions: Concentration 32 ug.mL-1; ASSAY_TEST Inhibition of Fungal Growth; detection method Absorption (OD530)
[3] = test system: Cryptococcus neoformans; conditions: Concentration 32 ug.mL-1; ASSAY_TEST Inhibition of Fungal Growth; detection method Resazurin; Absorption (OD600-OD570); plate type 384well; NBS; CORNING #3640

SMILES	Inhibition [1]	Inhibition [2]	Inhibition [3]
COc1ccc(NC(=O)Cn2nc3c(SC4CCCCC4)nccn3c2=O)cc1Cl	-2.37%	10.68%	-22.74%
Cc1ccc(NC(=O)Cn2nc3ccc(SC4CCCCC4)nn3c2=O)cc1C	-2.51%	4.67%	-21.19%
COc1ccc(-c2cc3c4nn(CC(=O)NCc5ccc(Cl)cc5)c(=O)n4ccn3n2)cc1	20.18%	0.12%	-24.2%
COc1ccc(CNC(=O)CSc2nnc3c4cc(-c5ccc(C)cc5)nn4ccn23)cc1OC	9.92%	-0.42%	-20.85%
COc1ccc(NC(=O)c2ccc3nn(CC(=O)Nc4ccc(C(C)C)cc4)c(=O)n3c2)cc1	5.27%	10.58%	-13.36%
Cc1cc2nn(CC(=O)Nc3cccc(F)c3)c(=O)n2c(Nc2ccc(F)c(C)c2)n1	7.53%	6.76%	-7%
Cc1cc(C)c(NC(=O)Cn2nc3c4c5c(sc4ncn3c2=O)CCCC5)c(C)c1	7.2%	39.7%	-18.32%
CCCc1nnc2c(=O)n(CC(=O)Nc3cccc(C#N)c3)c3ccccc3n12	0.67%	-0.31%	-17.76%
Cc1cccc(N(C)C(=O)Cn2nc3cc(C)nc(Nc4ccc(F)c(C)c4)n3c2=O)c1	4.58%	2.18%	-4.41%
O=C(Cn1nc2c(Oc3ccccc3)nccn2c1=O)Nc1ccccc1Cl	5.8%	-0.88%	-12.94%
CCOc1ccccc1NC(=O)Cn1nc2c3cc(-c4ccc(Cl)cc4)nn3ccn2c1=O	12.1%	2.9%	-13.93%
CC(C)Cn1c(=O)c2sccc2n2c(=O)n(CC(=O)NC(C)C)nc12	6.06%	1.49%	-7.6%
COc1ccccc1-n1ccn2c(SCC(=O)Nc3ccc(C)c(F)c3)nnc2c1=O	8.02%	2.55%	-5.32%
COc1ccc(-c2cc3c4nn(CC(=O)Nc5cc(OC)cc(OC)c5)c(=O)n4ccn3n2)cc1	0.53%	33.73%	-18.18%
CCOc1cccc(CNC(=O)CCc2nnc3ccc(-c4ccc(C)cc4)nn23)c1	8.62%	2%	-6.55%
COc1ccc(NC(=O)Cn2nc3ccc(-c4ccc(Cl)cc4)nn3c2=O)cc1OC	8.45%	-2.47%	-11.98%
CCc1nnc2c(SCC(=O)Nc3ccc(C)cc3Cl)nc3ccccc3n12	11.28%	1.59%	-8.66%
Cc1ccc(Cn2nc3c(=O)n(-c4ccc(C)c(C)c4)ccn3c2=O)cc1	14.01%	3.7%	-17.46%
Cc1ccc(N(Cc2cccc(C)c2)S(=O)(=O)c2cccn3c(C)nnc23)cc1	5.17%	4.46%	-6.62%
CCOC(=O)c1ccccc1NC(=O)Cn1nc2c(Oc3cccc(C)c3C)nccn2c1=O	7.42%	0.56%	-7.85%
CC(C)NC(=O)Cn1nc2nc(Nc3ccc(F)cc3)ccn2c1=O	12.23%	2.08%	-10.27%
O=C(CCc1nnc2ccc(-c3ccc(Cl)cc3)nn12)NCc1ccc(F)cc1Cl	20.9%	0.76%	-15.23%
CCC(C)NC(=O)Cn1nc2ccc(SCc3ccc(Cl)cc3)nn2c1=O (centres undefined)	12.21%	3.51%	-20.85%
Cc1ccccc1N1CCN(c2nccn3c(=O)n(CC(=O)Nc4cccc(C(C)C)c4)nc23)CC1	0.34%	19.66%	-7.69%
O=c1c2sccc2n2c(=O)n(Cc3c(F)cccc3Cl)nc2n1CCc1ccccc1	4.07%	1.94%	-23.82%
CCCN(C)c1nccn2c(=O)n(CC(=O)Nc3cccc(SC)c3)nc12	8.64%	8.61%	-6.21%
O=C(Cn1nc2c(Sc3ccccc3)nccn2c1=O)Nc1ccc2c(c1)OCO2	1.19%	12.77%	-5.13%
Cc1ccc(S(=O)(=O)Nc2ccc3nnc(-c4ccccc4)n3n2)cc1C	0.88%	0.52%	-4.99%
